Data on 14 sequences can be found in the supplement of paper PMC10681739.

The target of experiment [1] is T1, ETS1 (UniProt P14921).
T1 sequence: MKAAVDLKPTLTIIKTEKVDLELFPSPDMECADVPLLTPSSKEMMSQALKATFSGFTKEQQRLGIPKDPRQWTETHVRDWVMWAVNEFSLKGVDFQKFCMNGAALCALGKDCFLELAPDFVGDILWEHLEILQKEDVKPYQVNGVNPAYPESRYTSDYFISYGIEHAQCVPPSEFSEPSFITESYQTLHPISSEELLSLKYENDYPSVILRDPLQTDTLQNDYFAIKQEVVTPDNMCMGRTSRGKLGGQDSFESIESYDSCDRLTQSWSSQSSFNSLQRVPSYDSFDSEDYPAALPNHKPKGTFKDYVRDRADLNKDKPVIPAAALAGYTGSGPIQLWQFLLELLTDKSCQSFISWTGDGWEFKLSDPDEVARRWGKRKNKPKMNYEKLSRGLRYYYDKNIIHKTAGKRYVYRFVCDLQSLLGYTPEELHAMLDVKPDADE
The experiment in a line: ETS1 binding intensity (PBM fluorescence), ETS1 alone (arbitrary fluorescence units); higher = stronger binding. The following applies: ETS1 concentration 1 nM; RUNX1 concentration 0 nM.

Experiment [2] addresses RUNX1 (UniProt Q01196). The experiment can be described thus: RUNX1 binding intensity (PBM fluorescence), RUNX1 alone (arbitrary fluorescence units); higher = stronger binding. To be noted: RUNX1 concentration 2 nM; ETS1 concentration 0 nM. The protocol: (§1)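 Cooperative gcPBM on 36-bp genomic probes with neighbouring ETS1 and RUNX1 sites. Recombinant human RUNX1 (2 nM) was incubated alone or with ETS1 (25 nM) and detected with anti-RUNX1 antibody plus Alexa488 secondary. Values are medians over 4 replicate spots; the RUNX1+ETS1 data were normalised to the RUNX1-only data. The probes sit in constant array flanks that are not printed.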

The target of experiment [3] is T1, ETS1. The experiment can be described thus: ETS1 binding intensity (PBM fluorescence) in presence of RUNX1, normalised to ETS1-only experiment (arbitrary fluorescence units); higher = stronger binding. The following applies: ETS1 concentration 1 nM; RUNX1 concentration 25 nM.
Experiment [4] concerns the target RUNX1 (UniProt Q01196). The experiment can be described thus: RUNX1 binding intensity (PBM fluorescence) in presence of ETS1, normalised to RUNX1-only experiment (arbitrary fluorescence units); higher = stronger binding. The following applies: RUNX1 concentration 2 nM; ETS1 concentration 25 nM. The protocol:
as §1
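Wherever RUNX1 binding intensity (PBM fluorescence) in presence of ETS1, normalised to RUNX1-only experiment is given: Full-length recombinant human ETS1 or RUNX1 bound to double-stranded 36-bp genomic probes on microarrays, detected by protein-specific primary antibody and Alexa488 secondary, spot fluorescence as median of four replicate spots.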
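Wherever RUNX1 binding intensity (PBM fluorescence), RUNX1 alone is given: Full-length recombinant human RUNX1 bound to double-stranded 36-bp genomic probes on a high-density microarray, scored as Alexa488 fluorescence per spot via anti-RUNX1 antibody, median of four replicate spots.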

Chain of RUNX1 (Q01196 whole entry): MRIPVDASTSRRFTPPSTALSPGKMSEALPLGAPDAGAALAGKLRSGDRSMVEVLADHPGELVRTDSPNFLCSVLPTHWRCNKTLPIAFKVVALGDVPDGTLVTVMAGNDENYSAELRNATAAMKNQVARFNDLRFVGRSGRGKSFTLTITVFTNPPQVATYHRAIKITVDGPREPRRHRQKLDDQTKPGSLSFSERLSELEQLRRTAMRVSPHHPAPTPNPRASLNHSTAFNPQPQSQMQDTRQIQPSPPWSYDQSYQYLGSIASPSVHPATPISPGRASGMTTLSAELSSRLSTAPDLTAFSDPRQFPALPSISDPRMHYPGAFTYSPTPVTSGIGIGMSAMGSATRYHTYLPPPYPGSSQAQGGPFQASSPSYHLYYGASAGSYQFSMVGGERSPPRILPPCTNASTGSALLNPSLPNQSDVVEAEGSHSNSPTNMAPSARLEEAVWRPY

Consider CAGCTCCGACTTCCGGGTGCGGTACGGCGAAGCAGA, for which the values for the ETS1 binding intensity with ETS1 [1] and with ETS1 [3] were 1320 and 1610, respectively. Besides, the RUNX1 binding intensity in the experiment with RUNX1 [2] was 756; with RUNX1 [4], 2140.

On to CAACGGCGTAGCCGGAAGTCAGTGGTTTTCGCCCCA, for which the ETS1 binding intensity turned out to be 12100 with ETS1 [1] and 18200 in the experiment with ETS1 [3]. For the same sequence, the RUNX1 binding intensity with RUNX1 [2] worked out at 721; in the experiment with RUNX1 [4], 1650.

With TCACATCCTGTAATGGTTTGCGCATACCACAGTTCT, the ETS1 binding intensity with ETS1 [1] amounted to 455; with ETS1 [3], 684. The RUNX1 binding intensity came to 825 with RUNX1 [2] and 1740 with RUNX1 [4].

In the case of AGTCAAACAGGATGTGGCTGGGGAGGCGGTTGTCAC, the ETS1 binding intensity amounted to 3750 with ETS1 [1] and 4660 with ETS1 [3]. In addition, the values for the RUNX1 binding intensity in the experiment with RUNX1 [2] and in the experiment with RUNX1 [4] were 725 and 2040, respectively.

Consider CATGCGTCACCTTCCTGTGTGGTCAGCAGTGCTTGC, for which the ETS1 binding intensity with ETS1 [1] turned out to be 383; in the experiment with ETS1 [3], 468. The values for the RUNX1 binding intensity with RUNX1 [2] and with RUNX1 [4] were 915 and 1420, respectively.

As for CTGACACTTCCGGGAGCCTTGTAGCCACAGGAATCA, the ETS1 binding intensity turned out to be 2490 in the experiment with ETS1 [1] and 2590 with ETS1 [3]. Besides, the RUNX1 binding intensity was determined as 743 with RUNX1 [2] and 1800 with RUNX1 [4].

CCGCCGCGCGCCGGATGCTAAGACCGCGATTTCCCC: the ETS1 binding intensity with ETS1 [1] came to 4180; with ETS1 [3], 7590. Further, the RUNX1 binding intensity with RUNX1 [2] was determined as 781; with RUNX1 [4], 1110.

GGGAACTGGGGAAGGGGATGTGGTAACCAGAACCAC: the results for the ETS1 binding intensity with ETS1 [1] and in the experiment with ETS1 [3] were 543 and 2600, respectively. The RUNX1 binding intensity with RUNX1 [2] came to 869; in the experiment with RUNX1 [4], 1050.

On to AGGAGAAGGAAGAGGATGTTGAGGTTGGGGGAAACC, for which the ETS1 binding intensity in the experiment with ETS1 [1] was 1610; in the experiment with ETS1 [3] it was 2530. The RUNX1 binding intensity was 726 with RUNX1 [2] and 882 with RUNX1 [4].

As for TGATCAGCAAAAGGAAGTGGTTAACATGGCCCAGAA, the ETS1 binding intensity is 1540 with ETS1 [1] and 4770 with ETS1 [3]. For the same sequence, the RUNX1 binding intensity amounted to 825 with RUNX1 [2] and 1990 with RUNX1 [4].

As to GCCGGGCACTTCCTGTGGAGGCCGCAGCGGGTGCGC, the ETS1 binding intensity turned out to be 1330 with ETS1 [1] and 1560 in the experiment with ETS1 [3]. Also, the RUNX1 binding intensity in the experiment with RUNX1 [2] was determined as 709; with RUNX1 [4], 1780.

Take TGACGGCAGGCAGGATGTGGTGAGACAAATCCACTC: the ETS1 binding intensity with ETS1 [1] came to 4070; with ETS1 [3], 8840. Moreover, the RUNX1 binding intensity in the experiment with RUNX1 [2] worked out at 904; in the experiment with RUNX1 [4], 2660.

For the sequence GCCACCTCTTCCTGTGTTGCAAACCACAGGTCCACC, the ETS1 binding intensity came to 805 with ETS1 [1] and 1320 with ETS1 [3]. For the same sequence, the RUNX1 binding intensity with RUNX1 [2] is 1600; in the experiment with RUNX1 [4], 5050.

With GGGGAAGAGGGGAGGATGTCTGAGGTTTTAATTGTA, the ETS1 binding intensity with ETS1 [1] came out at 523; with ETS1 [3], 689. Besides, the RUNX1 binding intensity amounted to 861 in the experiment with RUNX1 [2] and 793 in the experiment with RUNX1 [4].
